Whole data set: some 81,000 sequences, median “one-hybrid fitness for binding parS DNA” near -0.17, cut for the highest 2% near 0.51. For the sample, the highest values were picked, then their nearest neighbours and some sequences at random.
B1: Caulobacter ParB omega fusion; a variant is named by its letters at X, in order, B8GW30 (parent)
chain: MESVVVGEPGMSEGRRGLGRGLSALLGEVDAAPAQAPGEQLGGSREAPIEILQRNPDQPRRTFREEDLEDLSNSIREKGVLQPILVRPSPDTAGEYQIVAGERAWRAAQRAGLKTVPIMVRELDDLAVLEIGIIENVQRADLNVLEEALSYKVLMEKFERTQENIAQTIGKSXSHVANXMRLLXLPDEVQSYLVSGELTAXHARAIAAAADPVALAKQIIEGGLSVRETEALARKAPNLSAGKSKGGRPPRVKDTDTQALESDLSSVLGLDVSIDHRGSTGTLTITYATLEQLDDLCNRLTRGI

Variants of: B1
Assay: one-hybrid fitness for binding parS DNA (scaled: cognate 1, non-cognate 0); higher = stronger binding
Conditions: with parS DNA site
Procedure, shortened: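 In E. coli USO, a HIS3 reporter with its site placed 19 bp from the promoter was used to select Caulobacter ParB variants randomised at four specificity codons. Growth lasted 48 hours at 37°C on histidine-free M9 containing 0.1 mM IPTG and 5 mM 3-AT. Fitness was taken as the log change in variant-to-wild-type read ratio from Illumina sequencing of pre- and post-selection plasmids, rescaled between the non-cognate and cognate sites.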

Row | Variant | one-hybrid fitness for binding parS DNA
1 | EAAT | ≤ 0.2
2 | GLPN | ≤ 0.2
3 | PHRK | ≤ 0.2
4 | FRSF | ≤ 0.2
5 | RRWN | 0.323
6 | RHWH | ≤ 0.2
7 | RIWQ | ≤ 0.2
8 | RKWR | ≤ 0.2
9 | RRWC | 0.739
10 | RKWC | 0.887
11 | RIWC | 0.936
12 | RHWC | 0.759
13 | RIWR | ≤ 0.2
14 | RRWH | ≤ 0.2
15 | RHWD | ≤ 0.2
16 | RKWM | 0.254
17 | SIKI | ≤ 0.2
18 | YAQR | ≤ 0.2
19 | PSHG | ≤ 0.2
20 | PMWK | ≤ 0.2
21 | IENR | ≤ 0.2
22 | ANYG | ≤ 0.2
23 | HGQS | ≤ 0.2
24 | KWCC | ≤ 0.2

Row | Variant | one-hybrid fitness for binding parS DNA
25 | NAYS | ≤ 0.2
26 | ENRN | ≤ 0.2
27 | TWCR | ≤ 0.2
28 | THVD | ≤ 0.2
29 | RMWL | ≤ 0.2
30 | RSWC | 0.847
31 | RLWM | 0.342
32 | REWC | ≤ 0.2
33 | RPWC | ≤ 0.2
34 | RLWC | 0.952
35 | RSWN | 0.412
36 | RMWM | 0.344
37 | RCWC | 0.959
38 | RMWC | 0.984
39 | RSWH | ≤ 0.2
40 | RLWF | 0.255
41 | LRIP | ≤ 0.2
42 | LILQ | ≤ 0.2
43 | ENVC | ≤ 0.2
44 | PHDG | ≤ 0.2
45 | NQKT | ≤ 0.2
46 | QLHL | ≤ 0.2
47 | SRVM | ≤ 0.2
48 | CYAS | ≤ 0.2

Row | Variant | one-hybrid fitness for binding parS DNA
49 | LQFE | ≤ 0.2
50 | IFWT | 0.24
51 | YSKG | ≤ 0.2
52 | TVTW | ≤ 0.2
53 | LNPP | ≤ 0.2
54 | GYPI | ≤ 0.2
55 | RLFQ | ≤ 0.2
56 | RLFR | ≤ 0.2
57 | RLAT | 0.938
58 | RLAK | ≤ 0.2
59 | RLAQ | ≤ 0.2
60 | RLFT | 0.838
61 | SNGD | ≤ 0.2
62 | SLHC | ≤ 0.2
63 | QQSF | ≤ 0.2
64 | CLAL | ≤ 0.2
65 | LSRM | ≤ 0.2
66 | SMQP | ≤ 0.2
67 | RRSR | ≤ 0.2
68 | RRSD | ≤ 0.2
69 | RRSH | ≤ 0.2
70 | RRSP | ≤ 0.2
71 | RRSN | 0.695
72 | RRSS | 0.653

Row | Variant | one-hybrid fitness for binding parS DNA
73 | EKER | ≤ 0.2
74 | TCNL | ≤ 0.2
75 | QSVW | ≤ 0.2
76 | TGSG | ≤ 0.2
77 | MLIG | ≤ 0.2
78 | TASY | ≤ 0.2
79 | GFDT | ≤ 0.2
80 | RSSM | 0.327
81 | RDST | ≤ 0.2
82 | REST | ≤ 0.2
83 | RSST | 0.883
84 | RPST | ≤ 0.2
85 | RCST | 0.923
86 | PKQP | ≤ 0.2
87 | RNAS | 0.914
88 | RNFS | 0.719
89 | RNAD | ≤ 0.2
90 | RNAH | ≤ 0.2
91 | RNFN | 0.256
92 | RNFD | ≤ 0.2
93 | KHDT | ≤ 0.2
94 | WNNG | ≤ 0.2
95 | RVAR | ≤ 0.2
96 | RVAT | 0.916

Row | Variant | one-hybrid fitness for binding parS DNA
97 | RVAF | 0.259
98 | RVFM | 0.363
99 | RVFT | 0.917
100 | RVFY | 0.464
101 | SPGM | ≤ 0.2
102 | RMYC | 1.01
103 | RMSC | 0.956
104 | RMRH | 0.261
105 | RMCC | 0.985
106 | RMRD | ≤ 0.2
107 | RMCF | 0.217
108 | RMRC | 0.867
109 | RMSN | 0.449
110 | RMCR | ≤ 0.2
111 | RMYF | 0.289
112 | RMYK | ≤ 0.2
113 | RMSP | 0.204
114 | LSPY | ≤ 0.2
115 | LVGR | ≤ 0.2
116 | GTAK | ≤ 0.2
117 | ELGD | ≤ 0.2
118 | QSMI | ≤ 0.2
119 | EQMT | ≤ 0.2
120 | IWTC | ≤ 0.2

Row | Variant | one-hybrid fitness for binding parS DNA
121 | GPTP | ≤ 0.2
122 | PHIN | ≤ 0.2
123 | LTQT | ≤ 0.2
124 | RDMK | ≤ 0.2
125 | TFCT | ≤ 0.2
126 | RMLR | ≤ 0.2
127 | RMLC | 0.983
128 | RMLL | ≤ 0.2
129 | THQL | ≤ 0.2
130 | RMRA | 0.765
131 | RMYA | 0.651
132 | NMRA | ≤ 0.2
133 | DMYA | ≤ 0.2
134 | RMEA | 0.495
135 | QQDP | ≤ 0.2
136 | GWES | ≤ 0.2
137 | RSPG | 0.507
138 | REIG | ≤ 0.2
139 | RCIG | 0.955
140 | RSIG | 0.822
141 | RPIG | ≤ 0.2
142 | RDIG | ≤ 0.2
143 | PLWA | ≤ 0.2
144 | FGAE | ≤ 0.2

Row | Variant | one-hybrid fitness for binding parS DNA
145 | KGTY | ≤ 0.2
146 | VTTC | ≤ 0.2
147 | MCDS | ≤ 0.2
148 | TPPY | ≤ 0.2
149 | HNSC | ≤ 0.2
150 | RMGN | 0.453
151 | RMHM | 0.374
152 | RMYG | 1.03
153 | RMHF | 0.269
154 | RMHG | 1.01
155 | RMDG | 0.917
156 | RMDN | 0.375
157 | RMGG | 0.993
158 | RMDH | ≤ 0.2
159 | RMYR | 0.225
160 | RMYQ | 0.205
161 | RMGH | ≤ 0.2
162 | SGDY | ≤ 0.2
163 | SKDT | ≤ 0.2
164 | VGNC | ≤ 0.2
165 | RNAF | ≤ 0.2
166 | FYKS | ≤ 0.2
167 | RLMI | ≤ 0.2
168 | SYAC | ≤ 0.2

Row | Variant | one-hybrid fitness for binding parS DNA
169 | QDNF | ≤ 0.2
170 | CRIC | ≤ 0.2
171 | DYAR | ≤ 0.2
172 | QGFS | ≤ 0.2
173 | TIDG | ≤ 0.2
174 | QNGG | ≤ 0.2
175 | NVIK | ≤ 0.2
176 | RMNG | 0.999
177 | RMNR | ≤ 0.2
178 | RMNM | 0.351
179 | RMRF | 0.368
180 | RMRG | 0.962
181 | RMRL | ≤ 0.2
182 | PVDG | ≤ 0.2
183 | TFGE | ≤ 0.2
184 | DQLH | ≤ 0.2
185 | HHQA | ≤ 0.2
186 | RSVN | 0.342
187 | RCVS | 1.02
188 | RPVS | ≤ 0.2
189 | RSVS | 0.946
190 | RSVP | ≤ 0.2
191 | RCVH | ≤ 0.2
192 | RDPY | ≤ 0.2

Row | Variant | one-hybrid fitness for binding parS DNA
193 | NTKG | ≤ 0.2
194 | RMDM | 0.302
195 | RMNE | ≤ 0.2
196 | RMNC | 0.969
197 | RMDK | ≤ 0.2
198 | RMNN | 0.467
199 | RMDC | 0.889
200 | KILI | ≤ 0.2
201 | PNVW | ≤ 0.2
202 | STNR | ≤ 0.2
203 | QRCN | ≤ 0.2
204 | RTVR | ≤ 0.2
205 | RTVC | 0.929
206 | DTKC | ≤ 0.2
207 | RTKK | ≤ 0.2
208 | RTKC | 0.813
209 | TIRR | ≤ 0.2
210 | RNYV | ≤ 0.2
211 | LASP | ≤ 0.2
212 | DNAR | ≤ 0.2
213 | QMYE | ≤ 0.2
214 | RIFA | 0.529
215 | RIAA | 0.62
216 | NIAA | ≤ 0.2

Row | Variant | one-hybrid fitness for binding parS DNA
217 | DIAA | ≤ 0.2
218 | PPGC | ≤ 0.2
219 | WPHF | ≤ 0.2
220 | EGPL | ≤ 0.2
221 | RVND | ≤ 0.2
222 | RVNN | 0.416
223 | RVDS | 0.974
224 | RVDN | 0.371
225 | RVNS | 0.915
226 | RVDP | ≤ 0.2
227 | NYLV | ≤ 0.2
228 | NSCK | ≤ 0.2
229 | IGDM | ≤ 0.2
230 | LLDM | ≤ 0.2
231 | RKNA | 0.834
232 | RKDA | 0.536
233 | NKNA | ≤ 0.2
234 | TAPI | ≤ 0.2
235 | IGRG | ≤ 0.2
236 | CPMT | ≤ 0.2
237 | RPKY | ≤ 0.2
238 | RLKY | 0.704
239 | RIKY | 0.747
240 | RTKY | 0.89

Row | Variant | one-hybrid fitness for binding parS DNA
241 | RCKY | 0.716
242 | RIVY | 0.469
243 | RTVY | 0.443
244 | RKKY | 0.492
245 | RLVY | 0.465
246 | QPIK | ≤ 0.2
247 | KIKS | ≤ 0.2
248 | KKAL | ≤ 0.2
249 | YKKT | ≤ 0.2
250 | ALMT | ≤ 0.2
251 | EPHL | ≤ 0.2
252 | FFHG | ≤ 0.2
253 | FQRT | ≤ 0.2
254 | GLWL | ≤ 0.2
255 | GYNP | ≤ 0.2
256 | PKHV | ≤ 0.2
257 | LGGC | ≤ 0.2
258 | RFKY | 0.569
259 | RSKY | 0.609
260 | RSVY | 0.37
261 | RHVY | 0.354
262 | RFVY | 0.301
263 | SFKY | ≤ 0.2
264 | RHKY | 0.518

Row | Variant | one-hybrid fitness for binding parS DNA
265 | RDKY | ≤ 0.2
266 | RRVY | 0.247
267 | RHYY | 0.438
268 | RRKY | 0.856
269 | QMIF | ≤ 0.2
270 | VKTF | ≤ 0.2
271 | YLRV | ≤ 0.2
272 | VMPR | ≤ 0.2
273 | CRLW | ≤ 0.2
274 | GEYT | ≤ 0.2
275 | RAPY | ≤ 0.2
276 | RAKY | 0.644
277 | RMKY | 0.782
278 | RMVY | 0.438
279 | RAVY | 0.412
280 | KEPT | ≤ 0.2
281 | QTVF | ≤ 0.2
282 | RIKS | 0.822
283 | RIKD | ≤ 0.2
284 | RIVD | ≤ 0.2
285 | RIVS | 1.01
286 | RIVP | ≤ 0.2
287 | RIKP | ≤ 0.2
288 | NSRE | ≤ 0.2

Row | Variant | one-hybrid fitness for binding parS DNA
289 | AKIQ | ≤ 0.2
290 | TIGL | ≤ 0.2
291 | RMGP | 0.235
292 | RFGS | 0.969
293 | RAGN | 0.448
294 | RCGP | ≤ 0.2
295 | RAGD | ≤ 0.2
296 | RPGS | ≤ 0.2
297 | RAGS | 0.989
298 | RCGS | 0.945
299 | RFGN | 0.435
300 | RMGS | 0.988
301 | RMGD | ≤ 0.2
302 | RFGH | 0.245
303 | SGNV | ≤ 0.2
304 | PNMM | ≤ 0.2
305 | SVIY | ≤ 0.2
306 | CGSR | ≤ 0.2

Reference: a collection of fitness landscapes (doi:10.1016/j.celrep.2020.107928)
